# Inconclusive results are not listed. Unmarked numbers belong to inactive results. Calls follow the shape of the dose curve; as a rule, active = well fitted cell-killing curve with a large enough effect in the repeat runs; inconclusive = weak or mixed curves, or effect the other way; inactive = no such curve, though single readings can be large or run the other way. Where a SMILES comes first, the peptide text is derived from it. [ ]: non-standard residue; d: D form. pGlu = O=C1CC[C@@H](C(=O)O)N1
# Assay: qHTS assay to identify small molecule antagonists of the peroxisome proliferator-activated receptor gamma (PPARg) signaling pathway - cell viability counter screen (AID 743194); also: nearly all actives have a fitted effect of over 55% in size
# Conditions: PPARg-bla HEK293H viability, CellTiter-Glo luminescence, 17 h, co-treated with 50 nM rosiglitazone; series mostly up to 62.6 µM; activity change, negative = cytotoxicity: at the top concentration
# Source text: U.S. Tox21 Program National Center for Advancing Translational Sciences [NCATS] NIH Chemical Genomics Center [NCGC] U.S. Environmental Protection Agency [EPA] National Institutes of Environmental Health Sciences [NIEHS] National Toxicology Program [NTP] U.S. Food and Drug Administration [FDA] Tox21 Assay Overview: The peroxisome proliferator-activated receptors (PPARs) are lipid-activated transcription factors of the nuclear receptor superfamily with three distinct subtypes namely PPAR alpha, PPAR delta (also called PPAR beta) and PPAR gamma (PPARg). All these subtypes heterodimerize with Retinoid X receptor (RXR) and these heterodimers regulate transcription of various genes. PPAR-gamma receptor (glitazone receptor) is involved in the regulation of glucose and lipid metabolism. To identify the compounds that activate PPAR-gamma signaling, GeneBLAzer PPAR gamma UAS-bla HEK293H cell line (Invitrogen, Carlsbad, CA, USA) containing a beta-lactamase reporter gene under the control of an Upstream Activator Sequence (UAS) was used to screen the Tox21 compound library. The cytotoxicity of the Tox21 compound library against the PPARg-bla cell line was tested in parallel by measuring the cell viability using CellTiter-Glo assay in the same wells.
# Tox21 Assay Protocol Summary: PPARg-bla cells were dispensed at 3000 cells/5uL/well in 1536-well black wall/clear bottom plates using a Multidrop Combi (Thermo Fisher Scientific, Waltham, MA) dispenser. After the assay plates were incubated at 37 C and 5% CO2 for 5 h, 23 nL of compounds dissolved in DMSO, positive controls or DMSO only was transferred to the assay plate by a Pintool station (Kalypsys, San Diego, CA), followed by addition of 1ul Rosiglitazone (50 nM, final concentration in the wells). The assay plates were incubated at 37 C for 17 h, and then 1 uL of LiveBLAzerTM B/G FRET substrate was added using a Bioraptr Flying Reagent Dispenser (FRD) workstation (Beckman Coulter, Indianapolis, IN, USA). The assay plates were incubated at room temperature for 1 h and fluorescence intensity was measured by an Envision plate reader (PerkinElmer, Shelton, CT). For cell viability readout that measures cytotoxicity, 4 ul/well of CellTiter-Glo reagent was added into the assay plates using a Flying Reagent Dispenser. After 30 min incubation at room temperature, the luminescence intensity in the plates was measured using a ViewLux plate reader (PerkinElmer).
# % is scaled to controls: 0 for no effect and ±100 for the full control effect.
row,SMILES,"activity change, negative = cytotoxicity"
1,NCCCC(N)(C(=O)O)C(F)F (stereo not given),21.8%
2,COc1cc(C)nc(-n2nc(C)cc2OC)n1,-1.12%
3,O=[N+]([O-])c1ccc(/C=N\O)o1,18.9%
4,C=CC(=O)OCCCl,-10.6% [at 81.1 µM]
5,C=C(C)C(=O)OCC1CCCO1 (stereo not given),1.74%
6,Cc1nc(C2CCCCC2)c(-c2ccc(S(N)(=O)=O)c(F)c2)o1,14.7%
7,CC(C)[C@H]1CC[C@@H](C)CC1=O,-7.74%
8,CCC(C(=O)NC(=O)NC(C)=O)c1ccccc1 (stereo not given),18.9%
9,Cc1ccc(-c2ccccc2C#N)cc1,12.6%
10,CC(CO)(CO)[N+](=O)[O-],5.06%
11,C=C[Si](OC(C)=O)(OC(C)=O)OC(C)=O,-6.4%
12,NC(N)=NCCN1CCCCCCC1,6.29% [at 0.55 µM]
13,NC(=O)N[C@@H](CCC(=O)O)C(=O)O,-13.5%
14,CC[N+](CC)(CC(=O)Nc1c(C)cccc1C)Cc1ccccc1 (tested in a mixture with another compound),0.983%
15,CO/N=C(\C(=O)N[C@@H]1C(=O)N2C(C(=O)O)=C(CSc3nc(=O)c(O)nn3C)CS[C@H]12)c1csc(N)n1,4.87%
16,Nc1ccncc1N,0.822%
17,CCCc1ncc(C[n+]2ccccc2C)c(N)n1,-10.8%
18,[O-][n+]1cccc(CO)c1,0.573%
19,CN1CC(=O)N/C1=N/C(=O)Nc1cccc(Cl)c1,4.53%
20,CCCCCCCCCCCCSC,3.36%

row,SMILES,"activity change, negative = cytotoxicity"
1,CCNC(=O)[C@@H]1CCCN1C(=O)[C@H](CCCN=C(N)N)NC(=O)[C@H](CC(C)C)NC(=O)CNC(=O)[C@H](Cc1ccc(O)cc1)NC(=O)[C@H](CO)NC(=O)[C@H](Cc1c[nH]c2ccccc12)NC(=O)[C@H](Cc1cnc[nH]1)NC(=O)[C@@H]1CCC(=O)N1 ([pGlu]HWSYGLRP-NHEt),5.96%
2,CO[Si](C)(OC)c1ccccc1,2.57%
3,Cc1nc2ccc(CN(C)c3ccc(C(=O)N[C@@H](CCC(=O)O)C(=O)O)s3)cc2c(=O)[nH]1,1.96%
4,CCCCS(=O)(=O)N[C@@H](Cc1ccc(OCCCCC2CCNCC2)cc1)C(=O)O,-0.909%
5,Cc1ccnc(NS(=O)(=O)c2ccc(N)cc2)n1,1.77%
6,CC(C)(CCC(=O)O)C(=O)O,-4.87% [at 81.1 µM]
7,CCCCCCCC1CCCC1=O (stereo not given),7.95%
8,COc1cc(-c2ccc(=O)[nH]n2)ccc1OC(F)F,8.07%
9,CC(C)NNC(=O)c1ccncc1,-15%
10,O=C(O)CCSCCC(=O)O,0.0231%
11,CC(=O)OCC(=O)[C@@]1(O)[C@H](C)C[C@H]2[C@@H]3CCC4=CC(=O)C=C[C@]4(C)[C@@]3(F)[C@@H](O)C[C@@]21C,2.53%
12,CCCCCCCCCCCCCCCCCCO,1.11%
13,C[C@@H]1CCC[C@H](C)N1,0.276%
14,CC(=O)NC(=O)c1ccccc1O,-15%
15,CO[C@@]1(NC(=O)C(C(=O)O)c2ccc(O)cc2)C(=O)N2C(C(=O)O)=C(CSc3nnnn3C)CO[C@@H]21 (stereo not given in full),-16.1%
16,CCCCCCCCCC[N+](C)(C)[O-],0.945%
17,O=S(=O)(O)c1cccc2c(S(=O)(=O)O)cccc12,-1.15%
18,CC1=NS(=O)(=O)c2cc(Cl)ccc2N1,-20.8%
19,CCCC[N+](C)(CCCC)CCCC,9.91%
20,CC1(C)OC[C@@H](COC(=O)CCc2ccc(OC[C@@H](O)CNCCNC(=O)N3CCOCC3)cc2)O1,7.43%
